Compound activity (PubChem BioAssay)
Shown is part of a subset that was picked to be rich in hits.
Methyltransferases = Primary Screen for Target Class Profiling of Small Molecule Inhibitors of Methyltransferases; purified enzyme, MTase-Glo SAH luminescence; active compounds read low; calls only at 40 µM; 25,000 compounds, 3.9% hits; AID 1745853, 2022; call rule not given here
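Each enzyme was reacted with SAM and its substrate, with compounds tested once at 40 uM; SAH formed was read by MTase-Glo luminescence.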
Starred values were filed as active, the others as inactive; i = inactive; + = active, no number; ! = not confirmed by another sample. % is set by controls: 0 for no effect and ±100 for the full control effect.

SMILES | Methyltransferases
CCC(C)NC(=O)c1ccc2c(=O)n(C)c3nnc(SCC(=O)Nc4ccc(C)cc4)n3c2c1 (configuration not stated) | i
O=[N+]([O-])c1cccc2c(Br)[nH]nc12 | +
Cn1cc(-c2cnc(Nc3cccnc3)c3c2CCO3)cn1 | i
Cc1ccc(S(=O)(=O)c2nnn3c2nc(N2CCC(N4CCCCC4)CC2)c2ccccc23)cc1C | +
O=C(CCc1nnc2n(CCc3ccccc3)c(=O)c3ccccc3n12)NCc1ccccc1 | i
COc1ccc(N2C(=O)c3cc4sccc4n3CC2(C)C(=O)NC2CCCCCC2)cc1Cl (configuration not stated) | i
O=C1Nc2ccccc2C12CN([S+](=O)([O-])c1ccccc1)C2 | i
COc1cccc(C(=O)N2CCCC(COc3ccccc3C(=O)N3CCOCC3)C2)c1 (configuration not stated) | i
O=c1c2ccccc2n2c(=O)n(Cc3cccc(Cl)c3)nc2n1CCc1ccccc1 | i
CCN1C(=O)c2cc3ccccc3n2CC1(C)C(=O)NCC(=O)NCc1ccccc1C (configuration not stated) | i
OC[C@H]1O[C@@H](OCCc2ccccc2)[C@H](O[C@@H]2OC[C@@H](O)[C@H](O)[C@H]2O)[C@@H](O)[C@@H]1O | +
CCCn1c(=O)c2ccc(C(=O)NC3CCCCC3)cc2n2c(=O)n(Cc3c(F)cccc3Cl)nc12 | i
c1ccc2c(c1)OCC(CCn1ccnc1-c1cc3n(n1)CCNC3)O2 (configuration not stated) | i
Cc1ccc2nc(CO[C@H]3CN(C4CCN(C)CC4)C[C@H]3F)[nH]c2c1 | i
Cc1ccc(Cl)cc1NC(=O)CSc1nnc2n(CCC(C)C)c(=O)c3ccccc3n12 | i
COc1ccc(OC)c2c1cc1n2CC(C)(C(=O)NC2CCCCC2)N(CCC(C)C)C1=O (configuration not stated) | i
Nc1nc(C2CC(O)C2)cc(N2CC(N3CCOCC3)C2)n1 (configuration not stated) | i
O=C1CC(C(=O)Nc2cccc(Cl)c2)n2ncnc2N1 (configuration not stated) | i
CC/C(=C(\c1ccccc1)c1ccc(OCCN(C)C)cc1)c1ccccc1 | i
CN(C)CCOC(C)(c1ccccc1)c1ccc(Cl)cc1 (configuration not stated) | +
Cn1c(=O)c2ccc(C(=O)NC3CCCC3)cc2n2c(=O)n(Cc3ccccc3)nc12 | i
C=C[C@H]1[C@H](O[C@@H]2O[C@H](CO)[C@@H](O)[C@H](O)[C@H]2O)OC=C(C(=O)OC)[C@H]1CC(=O)O | i
COCCNC(=O)c1ccc2c(=O)nc3c(-c4ccccc4)n[nH]n3c2c1 | i
CCCC1=CC2=C(CO1)C(=O)C(C)(OC(=O)c1c(C)cc(OC)cc1O)C(O)C2 (configuration not stated) | i
O=C(Nc1ncc([N+](=O)[O-])s1)c1ccccc1O | i
SMILES | Methyltransferases
CC1(C(=O)NCc2ccccc2)Cn2cnc(C(=O)NCCc3ccc(Cl)cc3)c2C(=O)N1C1CC1 (configuration not stated) | i
COc1ccc(C(=O)NC[C@H]2Cn3ccnc3CO2)cc1 | i
COc1cccc(CN2C(=O)c3cc(C(C)(C)C)nn3CC2(C)C(=O)NC2CCCCC2)c1 (configuration not stated) | i
CC(C)c1cc2c(c(O)c1O)[C@@]13CCCC(C)(C)C1[C@@H](O)[C@@H]2OC3=O (some centres not stated) | +
Clc1ccc(-c2csc(NN=C3CCCC3)n2)cc1 | +!
CN(Cc1ccc(-c2ccccc2)cc1)CC1CCCCC1 | i
O=C(Nc1ccccc1Br)N1Cc2c(sc3c2CCCC3)-n2cccc2C1c1ccccc1 (configuration not stated) | i
CC(C)c1cc2c(c(O)c1O)[C@@]13CCCC(C)(C)[C@@H]1[C@H](OC3=O)C2=O | i
COCCNC(=O)c1cc(N2CCOCC2)cc2c1OCCN2C | i
CCOc1ccc(CCNC(=O)c2cc3n(n2)CC(C)(C(=O)NC2CCCC2)N(C)C3=O)cc1 (configuration not stated) | i
C=C1C(=O)O[C@@H]2/C=C(\CO)CC/C=C(/C=O)C[C@H](O)[C@@H]12 | +
CN(C)CC1CCn2c(c(C3=C(c4cn(C)c5ccccc45)C(=O)NC3=O)c3ccccc32)C1 (configuration not stated) | +!
CN(Cc1ccco1)C(=O)c1cc2n(n1)CC(C)(C(=O)NC1CCCCC1)N(C)C2=O (configuration not stated) | i
COc1ccc(N2C(=O)c3cc4ccccc4n3CC2(C)C(=O)NCCC(C)C)c(OC)c1 (configuration not stated) | i
CCc1ccc(CNC(=O)C(C)n2ccc3cc(S(=O)(=O)N4CCCCC4)ccc32)cc1 (configuration not stated) | i
O=C(O)c1ccccc1Nc1cccc(OCc2ccc3ccccc3n2)c1 | i
CCC(C)(OC(C)=O)C(=O)O[C@H]1[C@H](OC(C)=O)[C@]2(CO)[C@H](O)[C@H](O)[C@]3(C)C(=CCC4[C@@]5(C)CC[C@H](O[C@@H]6O[C@H](C(=O)O)[C@@H](O)[C@H](O[C@@H]7OC[C@H](O)[C@H](O[C@@H]8OC[C@H](O)[C@H](O)[C@H]8O)[C@H]7O)[C@H]6O[C@@H]6O[C@H](CO)[C@@H](O)[C@H](O)[C@H]6O)C(C)(C)C5CC[C@]43C)[C@@H]2CC1(C)C (some centres not stated) | i
O=C(CCc1c[nH]c2ccccc12)N1CC(N(Cc2ccccc2)C2CCOCC2)C1 | i
CCCn1c(=O)c2ccc(C(=O)NCC(C)C)cc2n2c(SCC(=O)c3ccc(F)cc3)nnc12 | i
CC1CC(O)C2(C)C(C(=O)O)=CCCC2C1(C)CCc1ccoc1 (configuration not stated) | +
CCOCCCNC(=O)C1(C)Cn2c(ccc2-c2ccco2)C(=O)N1c1ccc(C)c(C)c1 (configuration not stated) | i
O=C1NC(=O)/C(=C/c2ccc3nccnc3c2)S1 | i
CC(=O)Nc1ccc(NC(=O)c2cccc(CN3CCCC(C#N)C3)c2)cc1 (configuration not stated) | i
Cn1c(=O)n(C)c2cc(S(=O)(=O)N3CCC(Cc4ccccc4)CC3)ccc21 | i
C/C=C(/C)C(=O)O[C@H]1C=C(CO)C(=O)[C@H](OC(=O)/C(C)=C/CO)[C@H]1C(C)C | +
COc1ccc(C)cc1NC(=O)CCC[C@@H]1[C@H]2CCCN3CCC[C@@H](CN1C)[C@@H]23 | i
CCOc1cc(OCC)c2c(-c3ccccc3)cc(=O)oc2c1 | +
